From PubChem BioAssay (NCATS)
Results filed as inconclusive are left out. The source made the active and inactive calls. Unless noted, the call rests on the fitted dose curve; in most records, active means well fitted curve in the direction sought with a large enough effect; inconclusive means small, poorly fitted or top-dose-only effect, or another doubt; inactive means no such curve, though single readings can be large; an effect the other way counts as inactive or inconclusive.

Experiments:
[1] = qHTS for Inhibitors of Plasmodium falciparum (DD2) proliferation (AID 504314);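 further: parasite DNA measured by SYBR Green fluorescence after red cell lysis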
Method in brief: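 Normalization used 0.29 uM artemisinin as full inhibition and DMSO as baseline. Parasitized erythrocytes were exposed to compounds for 72 h (37C, 5% CO2), then lysed with saponin/Triton buffer containing SYBR Green I.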

[2] = qHTS for Inhibitors of Plasmodium falciparum (GB4) proliferation (AID 504315); further: nearly all actives have a fitted effect of over 50% in size
Method in brief: (§1)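 Parasite growth measured as SYBR Green DNA fluorescence (ex 485, em 535 nm) after overnight lysis following 72 h culture at 37 °C, 0.3% parasitemia, 2.5% hematocrit. Values normalized against DMSO and 0.29 uM artemisinin controls, with plate-stack correction.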

[3] = qHTS for Inhibitors of Plasmodium falciparum (7G8) proliferation (AID 504316); further: series mostly up to about 6.7 µM; nearly all actives have a fitted effect of over 65% in size
Method in brief: as §1

[4] = qHTS for Inhibitors of Plasmodium falciparum (HB3) proliferation (AID 504318); further: nearly all actives have a fitted effect of over 60% in size
Method in brief: as §1

[5] = qHTS for Inhibitors of Plasmodium falciparum (CP250) proliferation (AID 504320)
Method in brief: as §1

[6] = molecular target: Atrial natriuretic peptide receptor 1 (Homo sapiens) (UniProt P16066); test: Natriuretic polypeptide receptor (hNpr1) antagonism - Pilot CMLD screen (AID 1347052; calls by dose curve;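 further: HEK293 cells with hNpr1 stimulated by hNppA peptide at 0.1 nM; cGMP level read as GloSensor luciferase luminescence after agonist stimulation; series mostly up to about 9.2 µM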)

Measured: Potency

Atrial natriuretic peptide receptor 1 (Homo sapiens), sequence (P16066 whole entry, looked up): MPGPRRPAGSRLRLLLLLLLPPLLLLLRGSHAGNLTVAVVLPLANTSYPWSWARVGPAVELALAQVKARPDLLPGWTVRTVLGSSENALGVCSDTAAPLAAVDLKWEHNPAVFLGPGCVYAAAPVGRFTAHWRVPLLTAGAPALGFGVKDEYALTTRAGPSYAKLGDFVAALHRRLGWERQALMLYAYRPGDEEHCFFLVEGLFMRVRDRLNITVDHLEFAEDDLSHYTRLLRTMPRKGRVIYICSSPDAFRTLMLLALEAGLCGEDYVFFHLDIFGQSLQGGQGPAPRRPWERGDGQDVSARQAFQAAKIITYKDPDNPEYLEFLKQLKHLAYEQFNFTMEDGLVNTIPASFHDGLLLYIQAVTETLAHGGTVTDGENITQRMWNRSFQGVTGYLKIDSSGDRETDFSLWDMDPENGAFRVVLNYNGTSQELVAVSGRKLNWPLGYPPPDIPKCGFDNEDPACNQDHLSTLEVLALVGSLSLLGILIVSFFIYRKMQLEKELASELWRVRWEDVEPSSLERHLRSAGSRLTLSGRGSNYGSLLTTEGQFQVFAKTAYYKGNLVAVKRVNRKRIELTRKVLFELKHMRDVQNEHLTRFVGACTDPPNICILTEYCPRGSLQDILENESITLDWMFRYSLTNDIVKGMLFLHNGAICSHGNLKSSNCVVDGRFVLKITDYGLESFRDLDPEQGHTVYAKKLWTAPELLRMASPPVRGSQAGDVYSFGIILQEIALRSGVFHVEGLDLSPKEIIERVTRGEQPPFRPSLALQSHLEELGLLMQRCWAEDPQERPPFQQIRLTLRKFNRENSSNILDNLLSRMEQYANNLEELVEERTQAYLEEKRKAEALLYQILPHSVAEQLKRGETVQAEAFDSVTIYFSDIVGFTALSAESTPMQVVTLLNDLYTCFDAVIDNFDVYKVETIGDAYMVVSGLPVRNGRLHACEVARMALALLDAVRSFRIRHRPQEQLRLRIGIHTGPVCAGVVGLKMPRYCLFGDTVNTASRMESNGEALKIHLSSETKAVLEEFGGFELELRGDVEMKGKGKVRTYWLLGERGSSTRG

COc1cccc(CC(=O)N2CCc3nc(COc4ccccc4)c4c(c3C2)CO[C@@H](C)C4)c1
inactive: [1] | [2] | [3] | [4] | [5] | [6]

C=C(C#Cc1ccc(OC)cc1)CCN1C=C(C(=O)OCC)C(c2ccccc2)NC1=O (centres undefined)
inactive: [1] | [2] | [3] | [4] | [5] | [6]

COC(=O)C1=C[C@@H]([C@@H](C)[C@H](OC)c2ccccc2Br)[C@@H]2OCC[C@H]12
inactive: [1] | [2] | [3] | [4] | [5] | [6]

C=CCOC(=O)N[C@H](C[N+](=O)[O-])c1ccccc1
inactive: [1] | [2] | [3] | [4] | [5] | [6]

COC(=O)[C@@]1(C=C2c3ccc(OC)cc3[C@@H](OC)[C@@H]2C)[C@@H]2C=CC[C@@H]21
inactive: [1] | [2] | [3] | [4] | [5] | [6]

C=CCN1c2ccccc2[C@]23C[C@@H](C(=O)OC)N(C(=O)Nc4ccc(C(F)(F)F)cc4)C2=NC(C(=O)OC)=C(C(=O)OC)[C@H]13
inactive: [1] | [2] | [3] | [4] | [5] | [6]

C=CCC(Nc1ccc(OC)cc1)C(=O)OCC (centres undefined)
inactive: [1] | [2] | [3] | [4] | [5] | [6]

C[C@H]1[C@@H]2O[C@H]2CCO[C@H]1c1cccc(Br)c1
inactive: [1] | [2] | [3] | [4] | [5] | [6]

CCCCn1c(C)cc2c(c1=O)[C@H]1O[C@](c3ccsc3)(Cc3cc(OC)c(OC)cc31)O2
inactive: [1] | [2] | [3] | [4] | [5] | [6]

C=CC1=C2C=C(C3CC3)N(C3CCCC3)C=C2C(=O)C(C)(OC(=O)c2ccco2)C1=O (centres undefined)
inactive: [1] | [2] | [3] | [4] | [5] | [6]

COC(=O)[C@@H](NC(=O)O[C@@H]1C(=O)c2cc(Br)ccc2O[C@H]1c1cccc(OC)c1)C(C)C
inactive: [1] | [2] | [3] | [4] | [5] | [6]

C[C@@H]1C[C@H]2CC(=O)N3[C@H](CC(=O)N2[C@H]1c1ccccc1)C[C@@H](C)[C@@H]3c1ccccc1
inactive: [1] | [2] | [3] | [4] | [5] | [6]

COCCN1C(=O)C2=C(C1=O)C1N(C)c3ccccc3[C@@]13C[C@@H](CO)N(C(C)=O)C3=N2 (some centres undefined)
inactive: [1] | [2] | [3] | [4] | [5] | [6]

COC(=O)C1=C(C)N(CC2CC2)C(=O)NC1c1ccccc1 (centres undefined)
inactive: [1] | [2] | [3] | [4] | [5] | [6]
